Laboratory results from ChEMBL document CHEMBL3988442, “University of Dundee, Small-Polar-MMV Screening Library” (2021).
Out of some 48,000 compounds screened, about 13,000 (27%) showed an effect of 50% or more. This is one part of the list.

What follows are compounds tested on Wolbachia pipientis (assay: Anti-Wolbachia Cell-Based Screen). Details: 5 µM.
Assay type: functional
Set-up: scale not given: in the data most compounds retested in dose-response had high values
N#Cc1ccnc(N2CCN(CC(O)c3ccccc3)CC2)c1 (configuration not stated) was tested, and the “Percent Effect” value was -34.32%.
With CCOCCCNC(=O)Cc1cccs1 the “Percent Effect” value was 73.09%.
For COCCOc1ccc(NC(=O)N(CCCO)CC(C)(C)C)cn1, the “Percent Effect” value was 7.116%.
In the case of CCCn1nc(C)c(CNC(=O)C2COc3ccc(OC)cc3C2)c1C (configuration not stated), the “Percent Effect” value is reported as -13.51%.
For CN(C)CCN1C(=O)C[C@@H]2[C@@H]1CCN2S(=O)(=O)c1ccccc1.O=C(O)C(F)(F)F, the “Percent Effect” value was -18.17%.
With COc1ccc(NC(=O)Nc2cnc(N3CCN(C)CC3)nc2)cc1Cl the “Percent Effect” value was 89.39%.
In the case of CC(C)=CCN1CCC2(CC1)c1ccccc1[C@@H](N1CCSCC1)[C@@H]2O, the “Percent Effect” value is reported as 17.95%.
For CN(C)C(=O)CN1CCc2ncnc(NC3CCC3)c2CC1.O=C(O)C(F)(F)F, the “Percent Effect” value was 114.3%.
In the case of CNC(=O)CCS(=O)(=O)Cc1nnnn1-c1ccccc1, the “Percent Effect” value is reported as 7.116%.
For CCc1ccc(S(=O)(=O)N2CCC3(CC(C(=O)NC)=NO3)C2)cc1 (configuration not stated), the “Percent Effect” value was 16.22%.
With CCOc1cc(C(=O)N2CCCC(c3noc(C)n3)C2)ccn1 (configuration not stated) the “Percent Effect” value was -8.742%.
With c1cncc(NCCNC2CSCCSC2)c1 the “Percent Effect” value was 16.15%.
In the case of Cc1cc(C(=O)NC2CCN(CC(N)=O)CC2)nn1C(C)(C)C, the “Percent Effect” value is reported as 133.1%.
For CCCOc1ccc2c(c1)OCC(C(=O)NC(C)Cn1ccnc1)=C2 (configuration not stated), the “Percent Effect” value was 6.426%.
CNC(=O)c1cc2c(s1)CCN(C(=O)CCC1CCCN(C)C1)C2 (configuration not stated) was tested, and the “Percent Effect” value was -26.69%.
For Cc1nnc([C@@H]2CCO[C@@H]3CCN(C(=O)Cc4ccsc4)C[C@@H]32)o1, the “Percent Effect” value was -11.03%.
In the case of CNC(=O)c1ccc(=O)n(Cc2csc(N(C)C(C)=O)n2)c1, the “Percent Effect” value is reported as 1.068%.
For CCn1cnnc1C1CCN(C(=O)c2ccc(Cl)cc2OC)CC1, the “Percent Effect” value was 99.28%.
CC1CN(C)CCN1C(=O)c1cccn1Cc1ccncc1 (configuration not stated) was tested, and the “Percent Effect” value was 17.94%.
For CC(Cn1ccnc1)NC(=O)NCCN1CCc2ccccc2C1 (configuration not stated), the “Percent Effect” value was 3.376%.
In the case of CCN(Cc1noc(C2CC2)n1)C(=O)c1onc2ccccc12, the “Percent Effect” value is reported as 98.35%.
In the case of C[S+]([O-])c1nncn1CC(=O)c1cccc(Cl)c1 (configuration not stated), the “Percent Effect” value is reported as 6.672%.
With OC1(CNCCc2nc3c(s2)CCCC3)CCNC1 (configuration not stated) the “Percent Effect” value was 87.02%.
With Cc1nc(COc2ccc(OCC(N)=O)cc2)oc1C the “Percent Effect” value was 23.22%.
In the case of CCOc1ncccc1NC(=O)c1cc(C)c(C)s1, the “Percent Effect” value is reported as 7.979%.
In the case of COc1cc(CNc2ccccc2Cl)ccc1OCC(=O)O, the “Percent Effect” value is reported as 86.61%.
In the case of Cc1nn(C)cc1CN1CCCCCC1c1ccc(Cl)cc1 (configuration not stated), the “Percent Effect” value is reported as 98.47%.
With CN(Cc1ccco1)Cc1ccccc1CNC(=O)c1cnc[nH]1 the “Percent Effect” value was -12.45%.
For Cc1cc(O)cc2c(=O)oc(CC(C)O)cc12 (configuration not stated), the “Percent Effect” value was -7.016%.
In the case of Cc1c(C(=O)NCCC(=O)N2CCOCC2)oc2c(C)cccc12, the “Percent Effect” value is reported as -0.1879%.
In the case of Cc1ccc(CN2CC[C@H]3C(=O)N(c4cccnc4)CCO[C@H]3C2)o1, the “Percent Effect” value is reported as -2.706%.
For Cc1cc(F)c2c(c1)CCCN2Cc1nc2c(cnn2C)c(=O)[nH]1, the “Percent Effect” value was -12.02%.
For CC(C)N(CC(N)=O)CC(=O)NCCc1c(F)cccc1F, the “Percent Effect” value was 4.922%.
For CCNC(=O)[C@@H]1C[C@H](N)CN1C(=O)CCc1ccc(C)c(C)c1, the “Percent Effect” value was -20.38%.
For Cc1ccc(-c2nnc(C(C)NCCn3cc(C)cn3)o2)cc1 (configuration not stated), the “Percent Effect” value was 8.064%.
CCc1nc(CNC(=O)C2CCC(=O)N(Cc3ccccc3F)C2)no1 (configuration not stated) was tested, and the “Percent Effect” value was -29.1%.
In the case of O=C(c1cccnc1)N1CCN(c2ccnc3ccsc23)CC1, the “Percent Effect” value is reported as -5.057%.
In the case of CCN(CC)C(=O)CSc1ccc(C(F)(F)F)cn1, the “Percent Effect” value is reported as 0.9721%.
CCOCC(=O)N1CC[C@H]2OCC[C@@]2(COc2ncccc2F)C1.O=C(O)C(F)(F)F was tested, and the “Percent Effect” value was -3.289%.
With CC(=O)N1CCN(C(=O)Cc2cnc(-c3c(Cl)cccc3Cl)s2)CC1 the “Percent Effect” value was 110.1%.
In the case of Cn1c(=O)n(C)c2cc(NS(=O)(=O)Cc3ccccc3)ccc21, the “Percent Effect” value is reported as 78.16%.
With CCO[C@H]1CC[C@H]2[C@H]1OCCN2CCOCc1ccccc1.O=C(O)C(F)(F)F the “Percent Effect” value was -37.65%.
In the case of Cn1cnc2c1CCN(Cc1ccc(C(=O)N3CCCC3)cc1)C2, the “Percent Effect” value is reported as 0.7019%.
NC(=O)N1CCCC(C(=O)NCCc2nc(Cc3ccccc3)no2)C1 (configuration not stated) was tested, and the “Percent Effect” value was 5.914%.
For CCc1noc(CNCC2CCCN2c2cccnn2)n1 (configuration not stated), the “Percent Effect” value was 129.4%.
In the case of O=C(O)CSc1nnc(-c2ccn[nH]2)n1-c1ccccc1Cl, the “Percent Effect” value is reported as -20.89%.
In the case of O=C(Cc1cccc(F)c1)NCCNCc1ccc2c(c1)CCO2, the “Percent Effect” value is reported as -2.552%.
CN(C)CCNC(=O)Nc1cccc(C[S+]([O-])Cc2ccccc2)c1 (configuration not stated) was tested, and the “Percent Effect” value was -3.662%.
CCc1oc(C(=O)N(C)Cc2nonc2C)cc1CN(CC)CC was tested, and the “Percent Effect” value was 117.2%.
With CCCn1c(C)cc(C(=O)CN2C(=O)c3ccccc3CS2(=O)=O)c1C the “Percent Effect” value was -1.519%.
In the case of CN(C)C1(C(=O)NC2CCC(Oc3ccccc3C#N)CC2)CCC1 (configuration not stated), the “Percent Effect” value is reported as -18.62%.
With CSc1ncccc1C(=O)N1C[C@H]2CC[C@@H]1CN(c1cnccn1)C2 the “Percent Effect” value was -13.27%.
With Cc1c(C(=O)N2CCN(C)[C@@H]3CS(=O)(=O)C[C@@H]32)[nH]c2ccc(F)cc12 the “Percent Effect” value was 22.59%.
In the case of CCCc1nnc(NCCc2noc(C3CCCC3)n2)o1, the “Percent Effect” value is reported as 110.1%.
Cc1cnn(CCNCC(=O)Nc2ccc(Cl)cn2)c1 was tested, and the “Percent Effect” value was 6.715%.
For O=C1C(NCc2ccccc2O)CCN1Cc1ccccc1 (configuration not stated), the “Percent Effect” value was -5.18%.
With Cc1ncccc1NC(=O)[C@H]1C[C@@H]2CCN(Cc3ccsc3)C[C@H]2O1.O=C(O)C(F)(F)F.O=C(O)C(F)(F)F the “Percent Effect” value was -7.023%.
For Cc1nn(C)c(Cl)c1S(=O)(=O)N(CC(N)=O)CC(C)C, the “Percent Effect” value was -2.815%.
In the case of Cn1cc(CNCCn2cccn2)c(-c2cccnc2)n1, the “Percent Effect” value is reported as 3.416%.
For COc1c(Cl)cc(C(=O)NCc2n[nH]c(C)n2)cc1Cl, the “Percent Effect” value was 1.914%.
With COCCCNC(=O)c1c[nH]c2ccc(OC)cc12 the “Percent Effect” value was -17.1%.
With CC(C)C1CN(S(=O)(=O)c2ccc(C#N)cc2)CCS1 (configuration not stated) the “Percent Effect” value was -10.5%.
CC(Cn1ccnc1)NC(=O)N(C)Cc1ccco1 (configuration not stated) was tested, and the “Percent Effect” value was 7.542%.
For CCn1cnnc1C1CCN(C(=O)c2ccoc2C)CC1, the “Percent Effect” value was 104.9%.
In the case of Cc1ccc(S(=O)(=O)N2Cc3c(CN(C)C)nn(C)c3C2)cc1, the “Percent Effect” value is reported as -16.71%.
With COCCc1noc(CN(C)C(=O)c2cccc(N3CCCC3=O)c2)n1 the “Percent Effect” value was -10.13%.
For CCC(=O)N1C[C@@H]2CCN(c3cnccn3)C[C@@H]2C1.O=C(O)C(F)(F)F, the “Percent Effect” value was 109.3%.
For Cc1ncncc1C(=O)N1CCCN(Cc2cnn(C(C)C)c2)CC1, the “Percent Effect” value was -23.75%.
For Cc1cc(C(=O)N2CCC(N3CCNC3=O)CC2)nn1C(C)(C)C, the “Percent Effect” value was -1.395%.
Cc1ncnc2c1CCN(c1ccccn1)CC2.O=C(O)C(F)(F)F was tested, and the “Percent Effect” value was -1.048%.
Cc1oc(-c2ccoc2)nc1CN1CCCCC1CCn1cccn1 (configuration not stated) was tested, and the “Percent Effect” value was 3.711%.
With COc1c(C2CCCN2C(=O)c2cccc(C)n2)c(C)nn1C (configuration not stated) the “Percent Effect” value was 93.53%.
With COc1ccc(OC)c(C2CCN(CC(C)(C)N3CCOCC3)C2)c1 (configuration not stated) the “Percent Effect” value was -1.124%.
In the case of CNC(=O)c1cccc(NC(=O)CN2CCN(S(C)(=O)=O)CC2)c1, the “Percent Effect” value is reported as 1.111%.
With CC(c1nc(C2CC2)no1)N1CCN(Cc2ccccc2)CC1 (configuration not stated) the “Percent Effect” value was 7.857%.
Cc1ncc(CNC(=O)Cc2ccc(Cl)cc2)c(C2CCCN2C)n1 (configuration not stated) was tested, and the “Percent Effect” value was -6.333%.
For CCC[C@H]1CN(C2CCOCC2)C[C@@H]1NC(=O)CCCn1ccnc1, the “Percent Effect” value was -3.438%.
COC[C@@]12CCO[C@@H]1CCN(C(=O)Cc1ccccc1F)C2 was tested, and the “Percent Effect” value was 7.252%.
In the case of COc1ccc(CN(C)c2nc3c(cnn3C)c(=O)[nH]2)c(OC)c1, the “Percent Effect” value is reported as -2.005%.
CN1CCC(CCc2ccnc(Nc3cnccn3)c2)CC1 was tested, and the “Percent Effect” value was 95.48%.
For CN(Cc1ccno1)C(=O)c1cccc(CC2CCNCC2)c1, the “Percent Effect” value was -13.23%.
For c1coc(-c2nc(CNC3CCC4(CCNCC4)CC3)no2)c1, the “Percent Effect” value was 99.09%.
In the case of CCN(CC)C(=O)[C@@H]1C[C@H](n2cc(-c3ccccn3)nn2)CN1, the “Percent Effect” value is reported as -5.115%.
With O=C([C@@H]1CCCO1)N1CCOCC2(CCN(Cc3cccnc3)C2)C1 (some centres not stated) the “Percent Effect” value was 95.11%.
With COCC(=O)N1CCC2(CCN(Cc3ccc(C)cc3)CC2)CC1.O=C(O)C(F)(F)F the “Percent Effect” value was -3.723%.
With CC(C)c1nccn1CCCNC(=O)c1ccc(-c2cncnc2)nc1 the “Percent Effect” value was -0.1776%.
In the case of CCc1nccn1C1CCCN(C(=O)c2ccc3[nH]nnc3c2)C1 (configuration not stated), the “Percent Effect” value is reported as -5.197%.
OCCn1ncc2c1CN(CC1CCOc3ccccc3C1)C2 (configuration not stated) was tested, and the “Percent Effect” value was 4.778%.
O=C(O)C(F)(F)F.O=C(O)c1cc2c(nc1-c1ccsc1)CCN(C(=O)C1CC1)CC2 was tested, and the “Percent Effect” value was -4.061%.
For CCCC(=O)N1CCC(Nc2ncc(Br)cn2)CC1, the “Percent Effect” value was -8.622%.
In the case of Cc1cc(C(=O)NCC(C)N2CCc3ccccc32)on1 (configuration not stated), the “Percent Effect” value is reported as 128.5%.
With Cc1cn[nH]c1C1COCCN1C(=O)c1ccc2c(c1)CCCC2 (configuration not stated) the “Percent Effect” value was 108.4%.
With O=C(CN1CCCCCC1)NCc1ccc2[nH]c(=O)[nH]c2c1 the “Percent Effect” value was 33.1%.
COCC(=O)N1CCC(c2nc3ccc(N4CCCC4)cn3n2)CC1.O=C(O)C(F)(F)F was tested, and the “Percent Effect” value was -11.72%.
For COc1ccc(S(=O)(=O)N2CCC(O)(CN(C)C)C2)cc1 (configuration not stated), the “Percent Effect” value was 122.7%.
For Cc1cc(N(C)C)nc(C2COCCN2Cc2csc(C)n2)n1 (configuration not stated), the “Percent Effect” value was 76.41%.
For CC(C)CN1CCCn2nc(CNC(=O)CCN)cc2C1, the “Percent Effect” value was -4.677%.
For O=C(Cn1ccc2ccccc21)N1CCC(Oc2cnccn2)CC1, the “Percent Effect” value was 0.2299%.
COc1cccc(CN(Cc2ncc[nH]2)Cc2ccco2)c1.O=C(O)CC(O)(CC(=O)O)C(=O)O was tested, and the “Percent Effect” value was 114.4%.
With O=C(NCCOc1ccc(F)c(F)c1)NCc1ccncc1 the “Percent Effect” value was -13.71%.
For COc1ncccc1CNC(=O)NC1CCCOc2ccccc21 (configuration not stated), the “Percent Effect” value was 119.2%.
With Cl.N[C@@H](Cc1ccccc1)c1nnc(S(=O)(=O)Cc2cccc(Cl)c2)o1 the “Percent Effect” value was 90.15%.
